Assay outcomes from PubChem.
Giardia kill = kills Giardia lamblia; Giardia lamblia trophozoite viability; activity change, % at 7.66 µM, hits read low; hit rate 0.15% among 340,000; AID 540267; in the data active = activity change below about -80%; inconclusive = between about -30% and that limit;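 note: parasites exposed to compound for two days anaerobically before the ATP read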
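Trophozoites 100 cells/well + cpd; 48 hrs, 37 deg C, anaerobic. ATPLite 1-Step added, 15-30 min RT, luminescence read (ATP-based viability).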
TDP1 cell noCPT = qHTS for Inhibitors of human tyrosyl-DNA phosphodiesterase 1 (TDP1): qHTS in cells in absence of CPT; DT40 Tdp1-/- hTDP1 cells, no CPT, ATP luminescence, 48 h; Potency, µM (series often up to 46.2 µM), inactives show at the top dose activity change, negative = growth inhibition, usual class: inhibitors; hit rate 15% among 420,000; note: potency is the fitted concentration of half-maximal effect; nearly all actives have a fitted effect of over 55% in size
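Chicken DT40 Tdp1-/- cells stably complemented with human TDP1 were seeded at 400 cells/well with DMSO in place of 20 nM camptothecin. After compound pinning, cells grew at least 48 hr at 37 °C; viability read by CellTiter-Glo luminescence.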
TDP1 block = inhibitors of human tyrosyl-DNA phosphodiesterase TDP1; Q9NUW8; recombinant TDP1, AlphaScreen DNA substrate cleavage; Potency, µM (top dose mostly 130 µM), for the others: at the top dose activity change, negative = inhibition, hits mostly inhibitors; hit rate 0.28% among 350,000; note: potency is the fitted concentration of half-maximal effect; nearly all actives have a fitted effect of over 40% in size
Target sequence (Q9NUW8 whole entry, looked up): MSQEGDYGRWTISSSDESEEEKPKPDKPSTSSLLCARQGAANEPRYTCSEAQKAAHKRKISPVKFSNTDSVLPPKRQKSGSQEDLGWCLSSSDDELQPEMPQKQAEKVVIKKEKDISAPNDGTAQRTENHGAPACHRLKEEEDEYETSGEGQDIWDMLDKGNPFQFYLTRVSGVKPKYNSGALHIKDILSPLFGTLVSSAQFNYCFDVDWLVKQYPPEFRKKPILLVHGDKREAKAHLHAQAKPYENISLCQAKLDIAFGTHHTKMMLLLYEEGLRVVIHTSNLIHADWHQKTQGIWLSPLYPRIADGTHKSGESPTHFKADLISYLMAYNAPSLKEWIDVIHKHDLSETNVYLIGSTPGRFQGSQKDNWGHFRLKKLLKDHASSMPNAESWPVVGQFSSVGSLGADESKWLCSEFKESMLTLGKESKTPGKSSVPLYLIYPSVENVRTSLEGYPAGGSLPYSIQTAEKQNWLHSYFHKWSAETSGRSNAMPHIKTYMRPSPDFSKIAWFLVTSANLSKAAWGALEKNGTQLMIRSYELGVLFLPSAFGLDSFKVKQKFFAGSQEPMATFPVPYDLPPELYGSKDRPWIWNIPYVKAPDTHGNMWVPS
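Here, a 5' biotin and 3' phosphotyrosine-FITC DNA oligonucleotide reports Tdp1 activity: intact substrate bridges AlphaScreen beads, while cleavage leaves a 3' phosphate and drops signal. All incubations at room temperature.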
TDP1 cell CPT = DT40-hTDP1 cell growth loss with CPT; Potency, µM (titrated, usually from 46.2 µM), inactives show top-dose activity change, negative = growth inhibition, most hits filed as inhibitors; hit rate 12% among 420,000; chicken DT40 Tdp1-/-;hTDP1 cells + 20 nM CPT, ATP luminescence, 48 h; AID 686979; note: potency is the fitted concentration of half-maximal effect; nearly all actives have a fitted effect of over 55% in size
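Chicken DT40 Tdp1-/- cells complemented with human TDP1, 400 cells/well, exposed to compounds plus 20 nM camptothecin for at least 48 h at 37 C; viability read as ATP content by CellTiter-Glo luminescence.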
IL-1B inflam inh = inflammasome signaling inhibition, IL-1 beta readout | hit rate 4.7% among 360,000 | THP-1 LPS/ATP IL-1B secretion, AlphaLISA, 16 h; hits give low values | activity change, % at 57.5 µM | AID 743279; in the data active = activity change below about -50%; inconclusive = mostly about -30% to -49%
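Secreted IL-1B measured by AlphaLISA bead assay after 16 h compound exposure of THP-1 cells; compounds (final up to 57.5 uM) added 1 h before LPS (250 ng/mL) and ATP (1.25 mM) stimulation; lower signal means less secretion.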
ELG1 DNA repair = blocks ELG1-dependent DNA repair in HEK293T cells; Potency, µM (top dose mostly 46.1 µM), inactives show at the highest dose activity change, negative = inhibition, most hits filed as inhibitors; AID 504467; hit rate 2.3% among 330,000; HEK293T ELG1-luciferase reporter, luminescence, 16 h; DNA damage induced by 5-fluorouridine; note: potency is the fitted concentration of half-maximal effect; nearly all actives have a fitted effect of over 55% in size
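Step one: seed 2,000 cells per well. Step two: pin-transfer compound or DMSO alongside 5-fluorouridine. Step three: incubate 16 hr, 37 °C, 5% CO2. Step four: add ONE-Glo, wait 30 min, read luminescence.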
* hit, by the source's call; i = inactive; ? = inconclusive; . = no result shown; [ ] = dose if it differs, or a comment. An excerpt weighted towards active compounds, which were near 19% of everything screened. Unless noted, calls come from the whole dose curve; as a rule, active = well fitted curve in the direction sought with a large enough effect; inconclusive = small, poorly fitted or top-dose-only effect, or another doubt; inactive = no such curve, though single readings can be large; an effect the other way counts as inactive or inconclusive. % is set by controls: 0 for no effect and ±100 for the full control effect.

SMILES | Giardia kill | TDP1 cell noCPT | TDP1 block | TDP1 cell CPT | IL-1B inflam inh | ELG1 DNA repair
Cc1ccc(Cc2nc3ccccc3nc2SCC(=O)N2CCN(c3ccccc3F)CC2)cc1 | . | ? | -2.7% | ? | . | .
Nc1cc(=O)[nH]c(SCC(=O)Nc2cc(S(=O)(=O)N3CCCCC3)ccc2Cl)n1 | 9.0 | -6.8% | 1.9% | -20.5% | 17.7 | 0.7%
Cc1ccc(C(=O)CSc2nc(-c3ccccc3)nc3c2CCCC3)cc1 | . | -12.6% | . | -2.9% | . | .
COC(=O)c1cc(Nc2nc3ccccc3nc2NS(=O)(=O)c2ccc(C)cc2)ccc1Cl | . | 6.51µM* | 1.3% | 18.4µM* | . | .
C[C@@H]1O[C@@H](OCCC(=O)O)[C@H](O)C[C@H]1O | -2.1 | -11.9% | -0.2% | -13.4% | 7.7 | ?
CCCN1CCN(CCCNC(=O)c2ccc3c(c2)sc2nc(-c4ccc(OCC)cc4)cn23)CC1 | . | 2.91µM* | -2.0% | 1.84µM* | . | .
CN1C(=O)C(O)(C2COC(C)(C)CC2=O)c2cc(Br)ccc21 (centres undefined) | 9.1 | 4.61µM* | 8.7% | 5.8µM* | 56.7 | 9.4%
Cc1ccc(CNC(=O)c2ccc(Cn3cc(-c4ccc(C)cc4)nc3-c3ccncc3)cc2)cc1 | -6.7 | ? | . | ? | ? | ?
O=C(Cc1ccc(Br)cc1)N(Cc1ccccc1)c1ccccn1 | 8.2 | -20.1% | -2.4% | -4.8% | -10.3 | -10.3%
Cc1ccccc1CC(=O)c1ccc(O)c(C)c1O | 39.9 | ? | . | -21.3% | -55.0* | -1.3%
N#C/C(=C/c1ccc(Sc2nc3ccccc3[nH]2)o1)c1ccccc1F | -17.9 | 16.4µM* | 2.3% | 20.6µM* | -95.6* | ?
CC(C)C(NC(=O)c1ccc(F)cc1)C(=O)N1CCC1 (centres undefined) | -6.9 | 1.3% | 2.3% | -7.2% | 31.7 | 6.2%
C[C@H]1COC(=O)O1 | . | . | 7.5% | . | . | .
COc1ccc2[nH]c3c(c2c1)CCN1C(=O)C(CC(=O)NCC24CC5CC(CC(C5)C2)C4)C[C@H](C(=O)N2CCOCC2)[C@@]31CCC1CCCC1 (some centres undefined) | 14.2 | ? | 1.4%[56.1 µM] | ? | -61.6* | -15.5%
O=C(Nc1cc(S(=O)(=O)N2CCCCCC2)ccc1OCC(F)(F)F)C1CCC1 | -1.6 | -13.3% | 4.2% | -9.8% | 0.0 | -3.1%
Cc1ccnc2c1ccc1c(C)ccnc12 | -3.2 | 2.59µM* | 0.6% | 0.92µM* | ? | 2.31µM*
O=[N+]([O-])c1cccnc1NCc1cccs1 | -5.9 | 2.1% | 2.6% | -0.3% | 0.0 | ?
COc1cccc(NC(=O)C2CCCN(S(C)(=O)=O)C2)c1 (centres undefined) | -11.3 | -19.7% | . | 5.3% | 4.6 | -5.6%
CC(=O)C1=CCC(c2ccc(Cl)c(Cl)c2)N(S(=O)(=O)c2ccc(C)cc2)C1 (centres undefined) | . | 14.6µM* | . | ? | -83.8* | .
O=C(CN1CC(c2ccccc2)CC1=O)N/N=C/c1cc(Br)ccc1O (centres undefined) | -12.9 | 6.51µM* | 4.6% | 8.2µM* | 70.8 | 11.8%
CCOc1ccc(CCNC(=O)c2cc3c(s2)-c2ccccc2OC3)cc1OCC | . | . | -6.8% | . | . | .
NC(=O)c1sc2nc(-c3ccco3)ccc2c1N | 9.8 | -25.8% | ? | -18.7% | -67.8* | ?
COc1ccc(-c2cccc3c2C2CC3CCN2C(=O)OCc2ccccc2)cc1 (centres undefined) | 1.8 | ? | . | ? | -20.1 | .
CC1CCN(S(=O)(=O)c2ccc3c(c2)oc(=O)n3CC(=O)N2CCCCC2)CC1 | . | -0.3% | 3.8% | 8.9% | . | .
OCC1(Cc2cccc(C(F)(F)F)c2)CCN(Cc2cc(F)cc(F)c2)CC1 | 14.6 | ? | 0.0% | ? | -77.5* | -14.3%
SMILES | Giardia kill | TDP1 cell noCPT | TDP1 block | TDP1 cell CPT | IL-1B inflam inh | ELG1 DNA repair
COc1ccccc1CNC(=O)c1c(-c2ccccc2)nn(-c2ccccc2)c1C | -13.1 | 14.6µM* | 0.5% | ? | ? | ?
CC(C)(C)NC(=O)c1nn(Cc2ccccc2)c(=O)c2ccccc12 | -0.3 | ? | 0.0% | -10.3% | 10.0 | -15.8%
O=C(C[n+]1cc(-c2ccc(Cl)cc2)n2c1CCCCC2)c1ccccc1 | -5.1 | 6.51µM* | 1.4% | 6.51µM* | -61.7* | -1.5%
CC1=NN(C(N)=S)C(=O)C1N=Nc1ccc([N+](=O)[O-])cc1 (centres undefined) | -12.6 | ? | . | -0.3% | 5.9 | ?
CN(C)CCCNc1nc2cc(-c3ccn[nH]3)sc2c(=O)n1C | . | -19.8% | . | -1.3% | 23.9 | .
COc1ccc(C(=O)Nc2nnc(S(=O)(=O)N3CCN(c4ccc(F)cc4)CC3)s2)cc1 | . | -19.3% | 2.6% | -10.1% | . | .
COc1ccc(S(=O)(=O)Nc2cccc3c2O[C@H](CN(C)S(=O)(=O)c2ccc(Cl)cc2)[C@H](C)CN([C@H](C)CO)C3=O)cc1 | 7.8 | 18.4µM* | 1.4% | ? | -17.6 | -9.7%
COC(=O)c1cc(=O)c2c(C)nc(C(Cl)(Cl)Cl)nc2[nH]1 | 4.6 | -1.7% | 8.8% | -2.6% | 23.8 | 21.0%
N=c1n(CCN2CCCCC2)c2ccccc2n1CC(O)COc1ccc(Cl)cc1Cl (centres undefined) | . | 4.61µM* | . | 3.66µM* | . | .
CCN1CCN(c2ncc3c(n2)CCN(Cc2ccc(C)s2)C3)CC1 | . | ? | 1.2% | ? | . | .
COc1ccc2[nH]c(-c3ccc(C)cc3)cc(=O)c2c1 | ? | 16.4µM* | 2.6% | 13µM* | 37.8 | ?
CCCCc1cc(=O)oc2cc(C)c3c(C)coc3c12 | . | ? | -1.2% | 14.6µM* | . | .
